Reference: PMC5540273 (PLoS ONE, 2017)

Columns and labels:
AAK1 = conditions: concentration: 1 μM, replicates: in singlicate; n = 1
ABL1-nonphosphorylated = conditions: concentration: 1 μM, replicates: in singlicate; n = 1
ABL1-phosphorylated = conditions: concentration: 1 μM, replicates: in singlicate; n = 1
ABL2 = conditions: concentration: 1 μM, replicates: in singlicate; n = 1
ACVR1B = conditions: concentration: 1 μM, replicates: in singlicate; n = 1
ACVR1 = conditions: concentration: 1 μM, replicates: in singlicate; n = 1
ACVR2A = conditions: concentration: 1 μM, replicates: in singlicate; n = 1
ACVR2B = conditions: concentration: 1 μM, replicates: in singlicate; n = 1
ACVRL1 = conditions: concentration: 1 μM, replicates: in singlicate; n = 1
ADCK3 = system: T1, ADCK3; conditions: concentration: 1 μM, replicates: in singlicate; n = 1
T1 construct: gene CABC1

ADCK4 = conditions: concentration: 1 μM, replicates: in singlicate; n = 1
AKT1 = conditions: concentration: 1 μM, replicates: in singlicate; n = 1
AKT2 = conditions: concentration: 1 μM, replicates: in singlicate; n = 1
p38-alpha = system: T2, p38-alpha
T2 construct: gene MAPK14
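Throughout, for %Inh: KINOMEscan kinase panel screen.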
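Throughout, for Kd: kd values determined as follow-up on hits from a single-replicate KINOMEscan panel screen.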

Row | SMILES | %Inh (AAK1) [%] | %Inh (ABL1-nonphosphorylated) [%] | %Inh (ABL1-phosphorylated) [%] | %Inh (ABL2) [%] | %Inh (ACVR1B) [%] | %Inh (ACVR1) [%] | %Inh (ACVR2A) [%] | %Inh (ACVR2B) [%] | %Inh (ACVRL1) [%] | %Inh (ADCK3) [%] | %Inh (ADCK4) [%] | %Inh (AKT1) [%] | %Inh (AKT2) [%] | Kd (p38-alpha) [µM] | Kd (ZAK) [µM] | Kd (WNK4) [µM]
1 | CN1c2ccc(-c3ccc(C(=O)NCCO)cc3)cc2-c2[nH]ncc2S1(=O)=O | 54 | 33 | 15 | 7 | 0 | 22 | 0 | 2 | 0 | 0 | 3 | 11 | 0 |  |  | 
2 | Cc1cc(N2CCC(NS(=O)(=O)c3ccc(F)cc3)CC2)nc(Nc2cccc(C#N)c2)n1.O=C(O)C(F)(F)F [GSK1653537] | 9 | 0 | 0 | 2 | 0 | 0 | 0 | 0 | 0 | 0 | 0 | 0 | 20 |  |  | 
3 | CC(C)N1CCC(n2cnc(-c3ccc(F)cc3)c2-c2ccnc(N)n2)CC1 [SB-223132] | 9 | 50 | 19 | 0 | 0 | 0 | 22 | 25 | 0 | 31 | 0 | 3 | 0 | 0.16 |  | 
4 | CS(=O)(=O)CCNCc1nc(-c2ccc3ncnc(Nc4ccc(OCc5cccc(F)c5)c(Cl)c4)c3c2)cs1.Cl [GW583340] | 19 | 0 | 0 | 0 | 0 | 0 | 0 | 0 | 0 | 1 | 20 | 0 | 0 |  | > 10 | 
5 | Cl.Fc1ccccc1COc1ccc(Nc2ncnc3ccc(-c4nnc(C(F)(F)F)o4)cc23)cc1Cl [GW424170] | 0 | 0 | 0 | 0 | 0 | 0 | 0 | 0 | 0 | 0 | 22 | 0 | 0 |  |  | 
6 | Nc1nc(-c2ccccn2)c(-c2ccnc3ccccc23)s1 [GW548057] | 1 | 28 | 26 | 14 | 59 | 18 | 0 | 56 | 0 | 9 | 44 | 0 | 0 |  |  | > 10
7 | Nc1nc(-c2ccc3c(N)n[nH]c3c2)cc(N2CCCCC2)n1 [GSK2228768] | 53 | 0 | 0 | 12 | 0 | 0 | 0 | 0 | 0 | 0 | 6 | 0 | 0 |  |  | 
8 | Fc1cccc(COc2ccc(Nc3ncnc4sc(-c5ccc[nH]5)cc34)cc2Cl)c1 [GW707818] | 0 | 0 | 0 | 0 | 2 | 9 | 5 | 16 | 4 | 1 | 24 | 0 | 7 |  |  | 
9 | O=C(Nc1ccccc1F)NC1CCN(c2ccnc(Nc3ccc(F)cc3)n2)C1 (stereo not shown) [GSK1379722] | 0 | 0 | 0 | 9 | 0 | 25 | 0 | 0 | 0 | 20 | 40 | 0 | 13 |  |  | 
10 | COC(=O)c1c(-c2ccccc2)c2cc(Cl)ccc2c(=O)n1Cc1ccc(S(C)(=O)=O)cc1 | 18 | 40 | 0 | 18 | 0 | 0 | 0 | 0 | 0 | 17 | 0 | 9 | 3 |  |  | 
11 | Clc1cc(Nc2ncnc3cc[nH]c23)ccc1OCc1ccccn1 | 7 | 48 | 0 | 0 | 28 | 10 | 0 | 0 | 5 | 9 | 3 | 10 | 19 |  |  | 
12 | Cn1ccc2ncnc(Nc3ccc(Oc4cccc(Cl)c4)c(Cl)c3)c21 | 27 | 45 | 15 | 16 | 28 | 0 | 0 | 17 | 0 | 1 | 0 | 22 | 7 |  |  | 
13 | O=C(Nc1n[nH]c2nc(-c3ccco3)c(Br)cc12)c1ccc(CN2CCCC2)cc1.O=C(O)[C@H](O)[C@@H](O)C(=O)O [SB-742352] | 0 | 63 | 36 | 0 | 0 | 24 | 0 | 0 | 0 | 0 | 0 | 0 | 0 |  |  | 
14 | Oc1ccc2ncnc(Nc3ccc(OCc4ccccc4)cc3)c2c1 [GI262866] | 0 | 0 | 0 | 7 | 0 | 0 | 0 | 9 | 0 | 0 | 0 | 0 | 9 |  |  | 
15 | Cl.Cn1ccc(-c2cccc(Nc3ccnc4cc(-c5nccs5)ccc34)c2)n1 [GW525701] | 50 | 0 | 1 | 10 | 0 | 3 | 0 | 0 | 0 | 6 | 55 | 0 | 7 |  |  | 
16 | Fc1cccc(COc2ccc(Nc3ncnc4nn5ccccc5c34)cc2Cl)c1 [GW689066] | 0 | 0 | 0 | 1 | 0 | 0 | 0 | 0 | 0 | 5 | 42 | 0 | 3 |  |  | 
17 | CC(C)(C)OC(=O)NC1CCCN(c2cc(-c3ccc4c(N)n[nH]c4c3)nc(N)n2)C1 (stereo not shown) [GSK2286096] | 60 | 0 | 0 | 6 | 0 | 0 | 0 | 0 | 0 | 8 | 5 | 0 | 0 |  |  | 
18 | Nc1nc(-c2ccc3c(N)n[nH]c3c2)cc(N2CCC[C@@H](C(=O)Nc3ccccc3)C2)n1.O=C(O)C(F)(F)F.O=C(O)C(F)(F)F [GSK2288359] | 38 | 0 | 0 | 0 | 0 | 0 | 0 | 0 | 0 | 0 | 11 | 0 | 7 |  |  | 
19 | COc1ccc(Nc2nccc(N3CCC(NC(=O)Nc4ccc5c(c4)OCO5)C3)n2)cc1 (stereo not shown) [GSK1379745] | 3 | 0 | 0 | 18 | 0 | 1 | 0 | 5 | 0 | 17 | 41 | 0 | 7 |  |  | 
20 | Cn1ccc2ncnc(Oc3ccc(NC(=O)Nc4cccnc4)c(Cl)c3)c21 | 19 | 23 | 0 | 11 | 0 | 0 | 0 | 0 | 0 | 0 | 0 | 0 | 8 |  |  | 
21 | Clc1ccc(-c2cc(-c3c[nH]nc3-c3ccccn3)ccn2)cc1 [GW681251] | 2 | 0 | 0 | 15 | 44 | 12 | 33 | 52 | 0 | 13 | 4 | 27 | 0 |  |  | 
22 | O=C(Nc1ccccc1)Nc1ccc(Oc2ccc3nccn3n2)cc1 | 0 | 66 | 18 | 27 | 0 | 5 | 24 | 9 | 0 | 15 | 1 | 13 | 0 |  |  | 
23 | Cc1ccc(NC(=O)c2cccc(C#N)c2)cc1-c1ccc(C(=O)Nc2ccncc2)cc1 [GSK1398463] | 73 | 50 | 10 | 54 | 0 | 18 | 0 | 0 | 2 | 18 | 6 | 0 | 0 |  |  | 
24 | FC(F)(F)c1cc(Nc2nccc(-c3c(-c4ccc(Cl)cc4)nn4ncccc34)n2)ccc1Cl [GW829351] | 4 | 42 | 0 | 0 | 0 | 0 | 0 | 12 | 0 | 0 | 27 | 0 | 0 |  |  | 
25 | COc1ccc(NC(=O)Nc2ccc(C)c(-c3ccc(C(=O)Nc4ccncc4)cc3)c2)cc1 [GSK1398475] | 2 | 0 | 2 | 12 | 0 | 43 | 0 | 0 | 0 | 19 | 34 | 0 | 0 |  |  | 
26 | Cc1cccc(-c2nc(Nc3ccc4[nH]nnc4c3)c3ccccc3n2)n1 [GW867587] | 0 | 78 | 47 | 0 | 0 | 0 | 0 | 0 | 0 | 0 | 8 | 5 | 0 |  |  | 
27 | C[C@@H]1CCN(C(=O)CO)C[C@@H]1N(C)c1ncnc2[nH]ccc12 | 8 | 35 | 0 | 0 | 13 | 0 | 0 | 0 | 8 | 0 | 0 | 0 | 0 |  |  | 
28 | OCCOCCn1ccc2ncnc(Nc3ccc(Oc4cccc(Cl)c4)c(Cl)c3)c21 | 0 | 24 | 0 | 0 | 0 | 0 | 8 | 0 | 0 | 2 | 0 | 0 | 0 |  |  | 
